The results in this text go back to PubChem BioAssay (EPA / NIEHS).

Activity calls are given as the source filed them. Rule for the calls: active = hit-call score of the fitted dose curve at least 0.9, where 1 is the maximum; inactive = score below 0.9.

Read-out in this experiment: Insulin-like growth factor-binding protein 1 (IGFBP1), IGFBP1 (gene 3484)
In words: LTEA_HepaRG_IGFBP1: Life Technologies and Expression Analysis (LTEA) Assay for Insulin-like growth factor-binding protein 1 (IGFBP1) using HepaRG (AID 2283508). Conditions: mRNA level, 48 h; actives raise or lower the signal. As to the method:
LTEA_HepaRG is a cell based, multiplexed-readout assay that uses HepaRG, a human liver cell line, with measurements taken at 48 hours after chemical dosing on a 96-well plate.LTEA_HepaRG_IGFBP1 is one of 102 assay component(s) measured in the LTEA HepaRG cell culture assay. It is a marker of Cell proliferation, survival, death.Data from the assay component LTEA_HepaRG_IGFBP1 was analyzed into 1 endpoint. This assay endpoint, LTEA_HepaRG_IGFBP1, was analyzed with bidirectional fitting relative to DMSO as the negative control and baseline of activity. Using a type of inducible reporter, measures of mRNA induction for gain or loss-of-signal activity can be used to understand regulation of transcription factor activity. To generalize the intended target to other relatable targets, this assay endpoint is annotated to the transporter intended target family, where the subfamily is hormone carrier protein.
A total of 1060 chemcials from the ToxCast library were tested in eight-point concentration-response experiments. Cell culture and cytotoxicity assays were conducted at Thermo Fisher Scientific's Custom Services facility (Madison, WI). A single lot of human HepaRG cells (Thermo Fisher Scientific, Frederick, MD) was used for the cell culture experiments. 96-well format collagen type I coated plates of human HepaRG cells were prepared using established methods. Briefly, cryopreserved HepaRG cells were thawed, plated at a density of approximately 100,000 cells/well in HepaRG Thaw, Plate, and General Purpose media (HPRG770, Thermo Fisher Scientific), and incubated for 48 hours. 0.5% DMSO was selected as vehicle control to balance the requisite need of DMSO in HepaRG cultures to maintain differentiation (for example, baseline metabolism, proportions of hepatocytes vs. cholangiocytes), while enabling further hepatic receptor pathway activation (for example, PXR and CAR) in response to chemical exposure. 48 hours after plating, the culture medium was replaced with HepaRG Serum-Free Incudtion Media. Cells were exposed to each test chemical in duplicate and maintained in CO2 incubators for another 48 hours. Chemical plates were thawed to room temperature and 200x concentrations of treatment groups were prepared. 8-point conentration-reponse curves were made with the highest exposure at 100 uM, followed by half-log dilutions, all in 0.5% DMSO. Each test plate contained variouse controls, induction positive controls (1mM phenobarbital), cytotoxicity positive controls ([…] aflatoxin B1), vehicle controls (0.5% DMSO), and total lysis controls (0.5% DMSO). Cell morphology images were taken using an Essen IncuCyte FLR automated microscope, with six 96-well plates imaged in about 24 minutes. Images were captured and exported and JPEG files. Spent culture media was transfered to black-well plates for the LDH assay, and remaining media was sorted at -80 C for later use. Cells were treated with RLT buffer and frozen until shipped for gene expression analysis. Total RNA was isolated from the cell suspension in 75 uL of Buffer RLT (Qiagen, Germantown, MD 20874) by Quintiles/Expression Analysis (Durham, NC) using a custom isolation procedure. Total RNA from each plate well was transferred to a preamplification plate. Fluidigm's 96.96 Dynamic ArrayTM (Fluidigm, Amsterdam, the Netherlands) technology was used for gene expression analyses by quantitative reverse transcription polymerase chain reaction (qRT-PCR, performed by Quintiles/Expression Analysis, Durham, NC)89. Standard TaqManTM Assays (Applied Biosystems/ThermoFisher Scientific, Foster City, CA) were used to assess the expression of 93 genes selected based on their selectivity and sensitivity to important hepatic receptors known to be modulated by environmental chemicals; importance in human hepatocyte functionality; and hepatotoxicity. […]
Regarding `CCCCCCC(=O)O`, the result was inactive.
Take `Cc1oc(-c2ccccc2)nc1CCOc1ccc(C[C@H](Nc2ccccc2C(=O)c2ccccc2)C(=O)O)cc1`: the AC50 is 30.9 µM (active).
The same measure, in the same setting: for `CCCCCCCCCCCCc1ccccc1S(=O)(=O)O` the value was 76.8 µM (active).
Take `CCCCC(CC)COC(=O)CCCCC(=O)OCC(CC)CCCC` (stereo not given): the outcome was inactive.
For `NC(=O)N1C(=O)C(C(=O)c2cc(Cl)cs2)c2cc(F)c(Cl)cc21` (stereo not given), the AC50 was 16 µM (active).
Take `Nc1cccc2c(N)cccc12`: the compound was called inactive.
For the compound `CN1CCN(c2ccccc2/C=C2\SCCN(c3ccc(Cl)c(Cl)c3)C2=O)CC1`, the AC50 is 60.9 µM (active).
`CN(C)C=O`: the call was inactive.
On the same count and under the same terms, for `COCC(C)OCC(C)O` (stereo not given) the value was “inactive”; for `CC(C)(C)c1ccc(O)c(C(C)(C)C)c1`, “inactive”.
For the compound `ClC1=C(Cl)C(Cl)(Cl)C(Cl)=C1Cl`, the compound was called inactive.
Regarding `CC(C)CCCCCCOC(=O)CCCCC(=O)OCCCCCCC(C)C`, the compound was classed as inactive.
Consider `Oc1cc2ccccc2c2ccccc12`, for which the outcome was inactive.
On the same count and under the same terms, for `CC(O)CO` (stereo not given) the value was “inactive”.
For the compound `CC(=O)NC1(c2cccc(F)c2)CCN(CC[C@@]2(c3ccc(Cl)c(Cl)c3)CN(c3ccccc3)C(=O)CO2)CC1`, the AC50 was 41.5 µM (active).
On to `O=C(O)Cc1cc(I)c(Oc2cc(I)c(O)c(I)c2)c(I)c1`, for which the AC50 was 55.7 µM (active).
Regarding `CC(C)(C)CC(C)(C)c1ccc(O)c(-n2nc3ccccc3n2)c1`, the result was inactive.
In the case of `O=C(O)c1ccccc1C(c1ccc(O)cc1)c1ccc(O)cc1`, the call was inactive.
As to `Cc1cc(CCN2CCN(c3nsc4ccccc34)CC2)cc2c1NC(=O)CC2(C)C`, the AC50 was 90.9 µM (active).
For `OC1CCCCC1`, the compound was classed as inactive.
With `CC(C)(C)c1cccc(C(C)(C)C)c1O`, the outcome was inactive.
Take `CCc1ccc(CCOc2ccc(CC3SC(=O)NC3=O)cc2)nc1` (stereo not given): the AC50 is 82 µM (active).
On to `c1ccc2c(c1)Cc1ccccc1-2`, for which the call was inactive.
`c1ccc2c(c1)ccc1ccccc12`: the outcome was inactive.
Same read-out and setting: for `OCCC(F)(F)C(F)(F)C(F)(F)C(F)(F)C(F)(F)C(F)(F)C(F)(F)C(F)(F)F` the value was “inactive”.
Consider `CC[C@H](c1ccc(O)cc1)[C@@H](CC)c1ccc(O)cc1`, for which the concentration at half-maximal activity (AC50) is 68.1 µM (active).
Take `CCOC(=O)CC(O)(CC(=O)OCC)C(=O)OCC`: the call was inactive.
`CCCCCCCC(=O)O`: the outcome was inactive.
Consider `CC[C@H](C)[C@@H](C(=O)O)n1sc2ccccc2c1=O`, for which the call was inactive.
In the case of `CCCCCCCCCCCCCCCS(=O)(=O)Oc1ccccc1`, the call was inactive.
On to `CC#C[C@]1(O)CC[C@H]2[C@@H]3CCC4=CC(=O)CCC4=C3[C@@H](c3ccc(N(C)C)cc3)C[C@@]21C`, for which the AC50 is 23.6 µM (active).
For the compound `O=c1c(-c2ccc(O)cc2)coc2cc(O)ccc12`, the call was inactive.
In the case of `N#C[C@@H]1CC(F)(F)CN1C(=O)CNC1CC2CCC(C1)N2c1ncccn1` (stereo not given in full), the call was inactive.
Still for that read-out and setting: for `Oc1cccc(O)c1` the value was “inactive”.
For the compound `CCCOC(=O)c1ccc(O)cc1`, the compound was classed as inactive.
The same measure, in the same setting: for `CCCOc1sc(C(=O)N2CCC(c3cc(CN)ccc3F)CC2)c(C)c1Br` the value was “inactive”; for `CC(C)(C)c1cc(C(C)(C)C)c(O)c(C(C)(C)C)c1`, “inactive”; for `O=[N+]([O-])c1ccc(O)cc1`, “inactive”.
For the compound `CCc1nn(C2CCCCC2)c2cc(C3(C#N)CCC(C(=O)O)CC3)ccc12` (stereo not given), the AC50 is 75.7 µM (active).
`Cc1cc(C)c(O)c(C)c1`: the result was inactive.

As a reminder, the AC50 is the concentration at which the activity in the assay is half-maximal.
